Bioassay records: PubChem, National Center for Advancing Translational Sciences (NCATS)
VDR inhibitor – Inhibitors of the vitamin D receptor (VDR): qHTS. Vitamin D3 receptor (Homo sapiens), P11473. VDR-SRC2-3 peptide fluorescence polarization, 2 h. Potency, µM, for inactives: max response, negative = inhibition, hits mostly inhibitors. 400,000 compounds, 0.93% hits; also: potency is read from the fitted curve at half-maximal effect
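Fluorescence polarization assay of small-molecule disruption of VDR binding to coregulator peptide SRC2-3. Compounds and controls pin-transferred, then read after 2 h incubation at ambient room temperature.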
CCT chaperon mod – High-Throughput Screening for Modulators of Cytosolic Chaperonin Activity. 360,000 compounds, 0.3% hits. purified chaperonin ATPase assay, HTRF ADP detection, 30 min. activity change, % (no concentration beside the values), hits read low; in the data active = activity change below about -30%
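We incubate TRiC, 40 or 20 nM final, with library compounds at 76 uM and 10 uM ATP for 30 min at 37 °C. ADP formed is detected with Transcreener HTRF reagents after 30 min at room temperature.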
Sfp PPTase inh – qHTS Assay for Inhibitors of Bacillus subtilis Sfp phosphopantetheinyl transferase (PPTase) | 4'-phosphopantetheinyl transferase ffp (Bacillus subtilis), Q9F4F7 | Biochemical Sfp PPTase activity, qHTS | Potency, µM, for inactives: largest response in the series, negative = inhibition, hits mostly inhibitors | 310,000 compounds, 3.5% hits | AID 1490, 2009;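 also: the enzyme is Sfp with the accession as filed and its product quenches rhodamine fluorescence; potency is read from the fitted curve at half-maximal effect; 0% = enzyme reaction without inhibitor and -100% = no enzyme wells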
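After 15 min at room temperature with compound, 15 nM Sfp received 5 uM rhodamine-CoA plus 12.5 uM BHQ-2-ybbR (50 mM Hepes pH 7.6, 10 mM MgCl2). Rate came from the fluorescence difference over 30 min, ex 525/em 598 nm.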
G9a block – qHTS Assay for Inhibitors of Histone Lysine Methyltransferase G9a. Potency, µM (titrated, usually from 102 µM), inactives show at the top dose activity, negative = inhibition, most hits filed as inhibitors. Histone-lysine N-methyltransferase EHMT2 (Homo sapiens), Q96KQ7. G9a H3K9 monomethylation, AlphaScreen, 2 h. 350,000 compounds, 8.8% hits; also: potency is read from the fitted curve at half-maximal effect; nearly all actives have a fitted effect of over 75% in size
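Quantitative HTS format: methyltransferase activity on a biotin-tagged H3K9 peptide is measured by AlphaScreen, using a rabbit anti-monomethyl-H3K9 antibody with streptavidin donor and anti-IgG acceptor beads. Final levels are 20 nM enzyme, 500 nM peptide, 20 uM SAM; 2 h RT.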
PLK1 PBD block – qHTS for Inhibitors of PLK1-PDB (polo-like kinase 1 - polo-box domain): Primary Screen | Serine/threonine-protein kinase PLK1 (Homo sapiens), P53350 | Plk1 PBD binding of FITC phosphopeptide, fluorescence polarization | Potency, µM, for inactives: max response, negative = inhibition, usual class: inhibitors | 360,000 compounds, 2.8% hits; also: potency is read from the fitted curve at half-maximal effect; series mostly up to about 57 µM; nearly all actives have a fitted effect of over 65% in size
Target sequence (P53350 whole entry, looked up, the tested form may be a part): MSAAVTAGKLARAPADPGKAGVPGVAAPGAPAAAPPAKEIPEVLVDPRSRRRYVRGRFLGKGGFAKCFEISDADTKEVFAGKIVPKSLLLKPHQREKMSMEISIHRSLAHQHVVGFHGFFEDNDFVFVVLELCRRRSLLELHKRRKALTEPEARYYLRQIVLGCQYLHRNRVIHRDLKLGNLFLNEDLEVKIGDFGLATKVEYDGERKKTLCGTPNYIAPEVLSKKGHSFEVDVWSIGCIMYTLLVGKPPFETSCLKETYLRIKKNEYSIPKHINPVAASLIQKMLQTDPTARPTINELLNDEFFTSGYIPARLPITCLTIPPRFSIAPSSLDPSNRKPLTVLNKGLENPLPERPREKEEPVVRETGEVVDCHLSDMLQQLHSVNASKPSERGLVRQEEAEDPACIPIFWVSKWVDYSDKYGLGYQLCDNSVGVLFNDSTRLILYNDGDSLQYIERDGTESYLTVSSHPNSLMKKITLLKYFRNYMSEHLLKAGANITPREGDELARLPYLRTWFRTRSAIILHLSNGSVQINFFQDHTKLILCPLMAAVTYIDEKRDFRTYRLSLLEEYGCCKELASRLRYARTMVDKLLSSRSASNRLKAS
MmCpn inh – Inhibitors of TCP-1 ring complex (TRiC) of Methanococcus maripaludis (MmCpn): qHTS | purified Mm-Cpn ATPase, ADP Transcreener TR-FRET | Chaperonin Mm-Cpn (Methanococcus maripaludis) | AID 504842, 2011 | Potency, µM (top dose mostly 76.9 µM), for the others: at the highest dose activity, negative = inhibition, actives largely listed as inhibitors | 330,000 compounds, 0.031% hits; also: potency is read from the fitted curve at half-maximal effect; nearly all actives have a fitted effect of over 80% in size
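ATP (10 uM final) was added to archaeal chaperonin (25 nM final) after 10 min exposure to test compound at 37°C; after 30 min further incubation, ADP was detected by competitive TR-FRET.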
Active calls of the source: *; [ ] = another dose, or the depositor's remark. A selection: hits, their analogues and other compounds. The true share with any hit is near 10%. Unless noted, calls follow the shape of the dose curve; as a rule, active = well fitted curve in the direction sought with a large enough effect; inconclusive = small, poorly fitted or top-dose-only effect, or another doubt; inactive = no such curve, though single readings can be large; an effect the other way counts as inactive or inconclusive. Unless noted, % is scaled to controls: 0 for no effect and ±100 for the full control effect.

Results for CCOC(=O)c1ccc(NC(=S)P(=O)(c2ccccc2)c2ccccc2)cc1 ?
CCT chaperon mod: -1; PLK1 PBD block: 5%

How did CSc1ccc(S(=O)(=O)N2CCC(C(=O)NC3CC3)CC2)cc1 do in these assays?
VDR inhibitor: 5%; CCT chaperon mod: 0; Sfp PPTase inh: 10%; G9a block: 35µM*; PLK1 PBD block: -9%; MmCpn inh: 1%

How did Cc1cc(=O)[nH]c(N/N=C/c2cc(C)n(-c3ccccc3)c2C)n1 do in these assays?
VDR inhibitor: -14%; CCT chaperon mod: -14; Sfp PPTase inh: 0%; G9a block: inconclusive; PLK1 PBD block: -23%; MmCpn inh: -3%

Results for Cc1ccc(CN2CCSc3ccc(C(=O)N4CCN(c5cccc(C)c5C)CC4)cc32)cc1 ?
VDR inhibitor: -19%; G9a block: -35%[59 µM]

What do the screens show for `O=S1(=O)CCC(NC(=S)NC2CCS(=O)(=O)C2)C1` (configuration not stated)?
VDR inhibitor: -14%; CCT chaperon mod: -1; Sfp PPTase inh: 5%; G9a block: -1%[59 µM]; PLK1 PBD block: -4%; MmCpn inh: -4%

Results for Cc1ccc(C)n1-c1nnc(N2CCCC(C(=O)NCc3ccc(F)cc3)C2)s1 (configuration not stated) ?
VDR inhibitor: 7%; G9a block: 2%[59 µM]

How did COc1ccc(Br)cc1-c1nc(C)c(C(C)=O)n1O do in these assays?
VDR inhibitor: -17%; CCT chaperon mod: -1; Sfp PPTase inh: 0%; G9a block: 10µM*; PLK1 PBD block: -4%; MmCpn inh: 0%

How did N#Cc1c(-c2ccccc2)cc(-c2ccccc2)nc1SCC(O)CS(=O)(=O)Cc1ccc(Cl)cc1 (configuration not stated) do in these assays?
VDR inhibitor: 28µM*; G9a block: 1.8µM*

What do the screens show for `CCn1cc(C(=O)NCCc2ccc(Cl)cc2)c(=O)c2cc(S(=O)(=O)N3CCOCC3)ccc21`?
VDR inhibitor: 8%; G9a block: 4%[59 µM]

What do the screens show for `COc1cc2cc(C(=O)Nc3ccccc3)c(N)nc2cc1OC`?
VDR inhibitor: -19%; CCT chaperon mod: -2; Sfp PPTase inh: inconclusive; G9a block: -3%[59 µM]; PLK1 PBD block: 24µM*; MmCpn inh: 0%

Results for O=C(CCS(=O)(=O)c1cccc2nsnc12)NC1CCCCC1 ?
VDR inhibitor: 13%; CCT chaperon mod: 2; Sfp PPTase inh: -17%; G9a block: 22µM*; PLK1 PBD block: inconclusive; MmCpn inh: -1%

How did CCCN1CCN(c2ncnc3sc(C(=O)Nc4ccc(N(CC)CC)cc4C)c(C)c23)CC1 do in these assays?
VDR inhibitor: 21%; G9a block: 14µM*

How did O=C(CSc1nncn1-c1ccccc1)N1CCCC1 do in these assays?
VDR inhibitor: 27%; CCT chaperon mod: -1; Sfp PPTase inh: 8%; G9a block: 9%; PLK1 PBD block: -14%; MmCpn inh: 1%

What do the screens show for `CN(C)CCNc1cc(-c2ccncc2)nc2ccccc12`?
VDR inhibitor: -10%; CCT chaperon mod: 2; Sfp PPTase inh: 6%; G9a block: 22µM*; PLK1 PBD block: -8%; MmCpn inh: 2%

What do the screens show for `COCCCNC(=O)CN1C(=O)COc2ccc(S(=O)(=O)N3CCCC3)cc21`?
VDR inhibitor: -14%; G9a block: 3%[59 µM]

Results for COc1ccc(OC)c(-n2c(Cn3c(-c4ccccn4)nc4ccccc43)n[nH]c2=S)c1 ?
VDR inhibitor: -22%; CCT chaperon mod: 0; Sfp PPTase inh: 25µM*; G9a block: 2.5µM*; PLK1 PBD block: -23%; MmCpn inh: -6%

What do the screens show for `CC1=CC2(O)OCCN(CCO)C2=CC1=O` (configuration not stated)?
VDR inhibitor: 15%; CCT chaperon mod: -2; Sfp PPTase inh: 56µM*; G9a block: inconclusive; PLK1 PBD block: -5%; MmCpn inh: -2%

Results for CCCCNC(=O)n1c(SC)nc2ccccc21 ?
VDR inhibitor: -6%; CCT chaperon mod: -3; Sfp PPTase inh: -8%; G9a block: -4%; PLK1 PBD block: inconclusive; MmCpn inh: 0%

Results for C/C(=N\NS(=O)(=O)c1ccc(C)cc1)c1cc2ccccc2oc1=O ?
VDR inhibitor: 0%; CCT chaperon mod: 0; Sfp PPTase inh: 8%; G9a block: -25%; PLK1 PBD block: -7%; MmCpn inh: -5%

What do the screens show for `O=C1NC(=S)SC1=Cc1ccccc1C(=O)O`?
CCT chaperon mod: 1; PLK1 PBD block: -17%

What do the screens show for `COc1ccc(CCNC(=O)c2ccc(N(C)S(=O)(=O)c3ccccc3)cc2)cc1`?
VDR inhibitor: -6%; CCT chaperon mod: -1; Sfp PPTase inh: 11%; G9a block: 13%; PLK1 PBD block: -3%; MmCpn inh: 1%

How did CNC1=C(N(C(C)=O)c2ccc(Br)cc2)C(=O)c2ccccc2C1=O do in these assays?
VDR inhibitor: -4%; CCT chaperon mod: -1; Sfp PPTase inh: 11%; G9a block: inconclusive; PLK1 PBD block: -8%; MmCpn inh: -2%

What do the screens show for `CCCCOc1ccc(NC(=O)CN2CCN(C(=O)OCC)CC2)cc1`?
VDR inhibitor: 10%; CCT chaperon mod: 1; Sfp PPTase inh: -27%; G9a block: 2.5µM*; PLK1 PBD block: 0%; MmCpn inh: -2%

How did COc1ccc(C2C3=C(CC(C)(C)CC3=O)Nc3c2c(=O)n(C)c(=O)n3C)cc1OC (configuration not stated) do in these assays?
VDR inhibitor: inconclusive; CCT chaperon mod: -1; Sfp PPTase inh: 26%; G9a block: 27%[12.7 µM]; PLK1 PBD block: 12µM*; MmCpn inh: -1%

Results for O=C(Nc1ccccc1C(=O)Nc1ccccc1C(=O)O)c1ccccc1 ?
VDR inhibitor: -13%; CCT chaperon mod: -3; Sfp PPTase inh: -4%; G9a block: -2%; PLK1 PBD block: inconclusive; MmCpn inh: -3%

Results for O=C(Oc1c(Br)cc(C(=S)N2CCOCC2)cc1Br)c1ccc(Cl)cc1 ?
VDR inhibitor: inconclusive; CCT chaperon mod: -1; Sfp PPTase inh: -69%; PLK1 PBD block: 6.7µM*; MmCpn inh: 0%
